# The list is not random: actives were taken first. Their share in the collection is about 2.9%.
# Glyco luc inh – blocks N-linked glycosylation in D54 reporter cells; D54 ERlucT glycosylation luciferase reporter, 24 h; percent of 100 nM tunicamycin response; reporter increase, % at 12.5 µM; 0.23% of 360,000 active;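 active = mean luciferase reporter signal, scaled so untreated is 0 and the glycosylation-blocking control 100, at or above a set limit in every replicate; inconclusive = mean reaches the limit but not every replicate does; inactive = mean below the limit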;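 also: luciferase carries N-glycosylation sites so blocking glycosylation raises the light; 0% = median of neutral control wells and 100% = median of 100 nM tunicamycin wells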
# PfHsp90 yeast 2 – reduces growth (ATP signal) of yeast expressing P. falciparum Hsp90; S. cerevisiae expressing PfHsp90, BacTiter-Glo ATP, 48 h; yeast lacking PDR1 and PDR3 efflux regulators; AID 504621; 0.32% of 310,000 active; inhibition, % at 9.4 µM;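 active = every replicate shows inhibition above about 80%, whatever the replicate mean, limit read from the data; inconclusive = mean inhibition reaches the set limit but some replicate falls short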;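 also: 0% = DMSO neutral controls and 100% = 20 µM radicicol positive controls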
# NSD2 HMT inh – NSD2 (human) methyltransferase inhibition. O96028. NSD2 peptide methylation, AlphaScreen, 120 min. inhibition, % at 12.5 µM. 0.54% of 310,000 active. AID 743445; in the data active = inhibition above about 50%
# Wnt act – activators of Wnt/beta-catenin signaling; 1.2% of 300,000 active; AID 743398; Wnt/beta-catenin reporter cell assay, activator, plate reader; activation, % at 9.35 µM; in the data active = activation above about 30%, passing the limit was not always enough; inconclusive = no clear call, values can overlap the other calls;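 also: 0% = neutral control wells and 100% = positive control wells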
# MITF TRPM1 inh – reduces MITF-dependent TRPM1 promoter luciferase signal | SK-MEL-5 TRPM1 promoter luciferase, 24 h | AID 488899 | inhibition, % at 12.5 µM | 0.83% of 330,000 active;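 active = mean inhibition across replicates of 60% or more, whatever share of single replicates reaches that level; inconclusive = some that reach 60%, reason not given; inactive = mean inhibition across replicates below 60%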
# MITF act – MITF TRPM1 promoter activation in melanoma cells. activation, % at 12.5 µM. 0.75% of 300,000 active. AID 588334. SK-MEL-5 TRPM1-promoter luciferase, 24 h; % of positive control, neutral wells = 0;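 active = mean activation of at least 80% with every replicate also reaching 80%; inconclusive = mean reaches 80% but some replicate falls short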;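 also: 0% = neutral control wells and 100% = parthenolide positive control wells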
# The depositor's hits bear a star; ? = inconclusive; . = no result shown.
SMILES,Glyco luc inh,PfHsp90 yeast 2,NSD2 HMT inh,Wnt act,MITF TRPM1 inh,MITF act
Cc1cc(C)cc(N(CC(=O)NC(C)C)C(=O)CCC(=O)Nc2ccccn2)c1,1,-4,0,0,-3,.
CCOc1ccc(NC(=O)c2ccccn2)cc1,-20,-69,-7,-2,62*,-61
c1cncc(-c2nc3ccccc3s2)c1,1,10,.,?,-74,85*
COc1ccc2nc(NN=C(C)c3ccccn3)cc(C)c2c1,-12,-2,2,-8,77*,-77
CC(=O)NC(c1ccc(N(C)C)cc1)c1cc(Cl)c2cccnc2c1O (stereo unspecified),-11,.,3,-19,.,.
Cc1cc(NS(=O)(=O)c2ccc(NC(=O)CSc3nc4sc(C)c(C)c4c(=O)n3Cc3ccco3)cc2)nc(C)n1,.,.,12,.,.,.
CCc1noc(C)c1C(=O)N(CC)CC(=O)Nc1cc(Cl)ccc1C,-2,20,-1,-1,-11,10
C[C@H]1[C@H](NCc2cccnc2)CC[C@@]23CCCN2C(=O)CCC[C@@H]13,.,.,1,.,.,.
COc1cc2c(cc1OC)C(c1cccs1)N(C(=O)c1cccnc1)CC2 (stereo unspecified),80*,29,-3,-11,27,-24
Cc1cc(SCC(=O)c2ccc(Cl)cc2)nc(=O)[nH]1,-16,3,5,40*,-19,21
CC(C(=O)OCc1nnc(-c2ccccc2)o1)N1C(=O)C2CCCCC2C1=O (stereo unspecified),2,10,0,1,-20,21
O=C(O)c1ccc2nc(-c3ccccc3)sc2c1,-13,-3,-2,5,-25,25
CC(C)(C)SCCNC(=O)Nc1ccccc1,2,-27,-2,2,-28,31
CCN(CC)C(=S)SSC(=S)N(CC)CC,7,107*,.,-2,31,-29
O=C(NNC(=O)c1cc2ccccc2o1)c1ccc(F)cc1,-1,.,1,4,-27,23
Cc1cccc(NC(=O)CSCC(=O)Nc2cccc(S(=O)(=O)N3CCCCCC3)c2)c1,0,.,-3,0,10,-9
Cc1ccnc(N2C(=O)c3cccc4c([N+](=O)[O-])ccc(c34)C2=O)c1,1,-38,.,27,13,-11
COc1ccc(CCNC(=O)c2c(C)nn(CC(C)C)c2Cl)cc1,4,7,-1,0,1,2
OCCNc1c2ccccc2nc2c(F)c(F)c(F)c(F)c12,?,4,-1,251*,81*,-81
C[C@@H]1CC[C@]2(C(=O)O[C@@H]3O[C@H](CO)[C@@H](O)[C@H](O)[C@H]3O)CC[C@]3(C)C(=CCC4[C@@]5(C)CC[C@H](O[C@@H]6OC[C@H](O)[C@H](O[C@@H]7O[C@H](CO)[C@@H](O)[C@H](O)[C@H]7O)[C@H]6O)C(C)(C)C5CC[C@]43C)C2[C@]1(C)O (stereo partly specified),3,-2,.,-3,7,-2
[O-][n+]1ccc(C2CC2)cc1,0,.,-1,39*,1,.
Cc1ccc(CNc2ccc(N3CCN(C)CC3=O)cc2)cc1,2,-2,.,-1,-5,7
COc1ccc(CC(=O)Nc2ccc(-c3ccc4nnc(C)n4n3)cc2)cc1OC,30*,-24,-6,16,8,-9
Cc1ccc(C(=O)N/N=C\c2ccc([N+](=O)[O-])s2)cn1,7,-17,0,-1,109*,-109
COc1ccccc1OCC(=O)Nc1nc(C)c(C)s1,-9,12,5,35*,-92,85*
SMILES,Glyco luc inh,PfHsp90 yeast 2,NSD2 HMT inh,Wnt act,MITF TRPM1 inh,MITF act
Cc1c(C(=O)Nc2cc(F)cc(F)c2)cnn1-c1ccccc1,-2,7,-1,57*,-120,121*
O=C(Nc1cccc2ccccc12)N(CCO)C1CCS(=O)(=O)C1 (stereo unspecified),3,0,0,4,6,-5
O=C(Nc1ccc(Nc2ccncc2)cc1)c1ccc([N+](=O)[O-])cc1,-18,-12,-2,-2,86*,-86
O=C(NC(=S)Nc1ccc(CN2CCOCC2)cc1)c1ccc(-c2ccc(Br)cc2)o1,.,.,-1,.,.,.
CCOC(=O)c1c(C)oc2ccc(OC(=O)c3cccs3)cc12,-1,-6,-2,1,-10,4
CC(C)(C)C1=CC(=O)C(=O)C(C(C)(C)C)=C1,13,103*,.,.,.,-67
O=C(Nc1ncc(Cc2cccc(Cl)c2)s1)C1CCCO1 (stereo unspecified),3,-10,-2,.,-99,97*
CC(/C=N/NC(=O)c1cc(-c2ccc(C)s2)[nH]n1)=C\c1ccccc1,27*,21,4,-3,11,-8
CC1(C)CCC(=O)N2CC[C@H]3C[C@H](OC(=O)Nc4ccc5c(c4)OCO5)C[C@@H]1[C@H]32,-10,1,.,14,-100,104*
O=C(N/N=C/c1ccc([N+](=O)[O-])o1)C1CCCC1,13,-7,6,2,18,-21
Cc1ccc2nc(-c3ccc(F)cc3)c(Cc3ccsc3)n2c1,.,.,.,3,.,.
CCOC(=O)c1c(NC(=O)/C=C/C(=O)O)sc(C)c1-c1ccc(C(C)(C)C)cc1,14,-23,69*,-3,35,-37
Cc1ccc(SCc2nc(-c3ccncc3)no2)cc1,-1,-3,-3,.,-20,20
CC(=O)C1=C(O)C(=CC=Cc2ccccc2)OC1=O,7,.,6,-3,.,.
N#Cc1c(N2CCCC2)nc(N)c2c(N)nc(N3CCCC3)cc12,41*,11,.,.,0,0
CCOc1cc(N2CCOCC2)c(OCC)cc1NC(=O)CN1C(=O)NC2(CCCCC2)C1=O,1,2,0,0,7,-5
O=C(O)CCCC(=O)Nc1ccc(OCc2nc3ccccc3s2)cc1,-1,7,-2,51*,-2,0
CC(C)NC(=O)C1C(c2ccc(C(F)(F)F)cc2)=Nc2ccccc2N1C(=O)c1ccccc1 (stereo unspecified),.,.,-2,45*,.,.
Nc1c(C(=O)Nc2ccccc2Cl)nnn1-c1ccc2c(c1)OCCO2,-9,-52,-8,18,-137,132*
